Experimental findings from PubChem BioAssay (NCI) are described below.

The structures appear in SMILES notation. About 83,000 compounds went through this panel and 20% of them were active in at least one assay; those are over-represented in the sample as a whole.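 Testing used 96-well plates and a 48-hour single-concentration exposure. Example: -40 means 40% of the starting cells died.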 The source made the active and inactive calls. Rule for the calls: active = growth percent below 10; inactive = the rest.

The subject of this experiment is MDA-MB-468 breast. As to the kind of experiment: NCI-60 one-dose screen, 48 h (100 = growth as untreated, 0 = no growth, -100 = all killed). The conditions noted are these: 10 µM unless noted.
As to `COc1cc(CC(=O)n2ncc3ccc(N)cc32)cc(OC)c1OC`, the growth is 94.8% (inactive).
Regarding `CSc1ccc(-c2n[nH]nc2-c2cc3ccccc3s2)cc1`, the growth is 54% (inactive).
For the compound `COC1C/C(=N\O)C2OC(c3ccccc3)OCC2O1` (stereo not given), the growth is 105% (inactive).
With `COc1cc(C2CC(=O)Nc3c2c(C)nn3-c2nc3ccccc3[nH]2)c(OC)c(OC)c1OC` (stereo not given) the figure was 31.1% (inactive); with `COc1cc(-c2nn(-c3ccc(NC(=O)Nc4ccc(Cl)c(Cl)c4)cc3)cc2-c2ccncc2)ccc1Cl`, 30.4% (inactive); with `CN1CCN(c2ccc(Nc3nc(NCCNC(=O)c4ccc(F)cc4)c4sccc4n3)cc2)CC1`, 48.4% (inactive).
In the case of `O=C1Nc2ccccc2/C1=C/C(=O)c1ccc(N2CCOCC2)cc1`, the growth was 85% (inactive).
On to `C1=C(c2ccccc2)c2ccccc2C1`, for which the growth was 100% (inactive).
In the case of `S=C(NCCNC(=S)[S][Sn]([c]1ccccc1)([c]1ccccc1)[c]1ccccc1)[S][Sn]([c]1ccccc1)([c]1ccccc1)[c]1ccccc1`, the growth is -97.9% (active).
Regarding `COc1ccc2nc(Cl)c(Cn3nnc(Cc4ccccc4)n3)cc2c1`, the growth was 29.9% (inactive).
With `O=C1[C@H]2Cc3c([nH]c4ccccc34)[C@@H](c3ccc(Cl)cc3)N2C(=O)CN1C1CCN(Cc2c(Cl)cccc2Cl)CC1`, the growth is 98.3% (inactive).
As for `O=C(Nc1ccccc1[N+](=O)[O-])c1ccc(Cl)c(Cl)c1`, the growth is 65.7% (inactive).
With `C[C@@H]1C[C@H]2C(=O)O[C@@H](C)[C@H](NC(=O)[C@H](Cc3cc(F)cc(F)c3)NC(=O)Nc3ccc(Cl)cc3F)C(=O)N3C[C@H](O)C[C@H]3C(=O)N3CCN(C)C[C@H]3C(=O)N[C@@H](C)C(=O)N2C1` the figure was 11.5% (inactive).
`N#Cc1c(-c2ccc(Cl)cc2)nc(NN2C(=O)c3ccccc3C2=O)nc1N1CCOCC1`: the growth was 99.4% (inactive).
Take `COc1ccc(OC)c(Nc2nc(-c3c(C)nc4sccn34)cs2)c1`: the growth was 24.5% (inactive).
Consider `CN(CC(=O)N(Cc1ccc(C2CCCCC2)cc1)c1ccc(C(=O)O)cc1)S(=O)(=O)c1c(F)c(F)c(F)c(F)c1F`, for which the growth is -86.6% (active).
Take `COc1cc2c(cc1-c1c(C)noc1C)ncc1nc(C3CCC(F)(F)CC3)n(C3CCC(OC(F)F)CC3)c12` (stereo not given): the growth was 43.4% (inactive).
On to `Clc1ccc([C@@H]2C[C@@H]3Cc4cc(Br)c5ccccc5c4N2O3)c(Cl)c1`, for which the growth is 59.2% (inactive).
As for `COc1cccc(-c2nc3cc(NC(=O)c4ccc(Cl)c(C#N)c4)ccc3o2)c1`, the growth is -60.3% (active).
As to `COC(=O)c1c2c(c(C)[n+]([O-])c1C)C(=O)C=C(NCc1ccc(F)c(Cl)c1)C2=O`, the growth is -70.5% (active).
With `COC(=O)c1ccc(=O)oc1` the figure was 105% (inactive); with `N=C(N)c1ccc(-c2ccc(-c3ccc(Cl)cc3)o2)nc1`, -88.7% (active); with `COc1cc(NC(=O)c2cc3ccccc3cc2O)c(OC)cc1Cl`, -5.6% (active).
In the case of `C#Cc1cccc(Nc2nc3ccc([N+](=O)[O-])cc3nc2Nc2cccc(C#C)c2)c1`, the growth is -45.9% (active).
Turning to `COc1ccc(CN2CCc3c(Cl)nc(N)nc3C2=O)c(OC)c1`, the growth is 12% [100 µM] (inactive).
On to `O=C(CCCCCCN1CC(=O)N2[C@@H](c3cccc(Cl)c3)c3[nH]c4ccccc4c3C[C@H]2C1=O)NO`, for which the growth was 47.2% (inactive).
Take `CCCCCCCCNc1cccc2c1C(=O)c1ccccc1C2=O`: the growth is 95.4% (inactive).
For the compound `CC(C)Nc1ccc(Nc2ccc(NC(C)C)cc2)cc1`, the growth was -7.07% (active).
In the case of `O=C1c2ccccc2NC(c2cn(-c3ccccc3)nc2-c2cccs2)N1Cc1ccccc1` (stereo not given), the growth is 95.4% (inactive).
Regarding `CCn1c(SCC(=O)Nc2cccc(C(=O)/C=C/c3ccc(Br)cc3)c2)nc2ccccc2c1=O`, the growth was 86.6% (inactive).
As for `S=C(Cc1ccc2c(c1)CCCC2)N1CCOCC1`, the growth was 105% (inactive).
In the case of `COc1ccc(COC(C)=O)cc1`, the growth is 108% (inactive).
As for `CC(CCC(=O)O)(NC(=O)c1ccc([N+](=O)[O-])cc1)C(=O)O` (stereo not given), the growth was 112% (inactive).
As for `C#CCOc1cccc(Nc2ncnc3cc(NC(=O)CCl)ccc23)c1`, the growth is -52.5% (active).
With `O=C(O)c1cn(C2CC2)c2cc(N3CCN(C(=O)c4cc(-c5ccc(Cl)cc5)nc5ccccc45)CC3)c(F)cc2c1=O`, the growth was 99% (inactive).
To `Nc1ncnc2c1c(-c1cccc(Cl)c1)nn2CC(=O)N1CCOCC1` belongs 98.6% (inactive).
Regarding `COc1ccc2c(c1)c(-c1nc(-c3cn(C)c4ccncc34)cs1)cn2C`, the growth was -28.4% (active).
As for `COc1ccc(-c2nc(/C=C3\SC(=NCc4ccccc4)NC3=O)c3ccccn23)cc1`, the growth is -56.9% (active).
With `N#CC1=C(/N=C/c2ccccc2)Oc2c(ccc3ccccc23)C1c1ccccc1` (stereo not given) the figure was 6.43% (active); with `Nc1nc(Nc2ccccc2SSc2ccccc2Nc2nc(N)nc(-c3ccc4ccccc4c3)n2)nc(-c2ccc3ccccc3c2)n1`, 103% (inactive).
